Source: PubChem BioAssay (several laboratories)
HSF1 inhib: HSF1 inhibition; hit rate 0.77% among 300,000; AID 2098; activity change, negative = inhibition, % at 7.5 µM (by protocol); NIH3T3-HGL HSE-luciferase, MG132-induced, luminescence 8 h; hits give low values;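 active = more than half of replicate wells show activity change below -50%, luminescence cut by over half; inconclusive = some wells, but at most half, below -50%; inactive = no replicate well below -50%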;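 also: luciferase reports HSF-1 transcriptional activity via heat shock element; 0% = median of DMSO wells and -100% = zero luminescence signal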
NPR2 activator: GC-B (human) receptor activation; activation, % at 10 µM; HEK293-GC-B cells, CNP EC30, cGMP TR-FRET; 0% at EC30 CNP, 100% saturating CNP; AID 1920062; P20594; hit rate 0.11% among 370,000;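 active = activation at 10 µM reaching about 35% in either raw or pattern-adjusted values, limit read from the data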
HSF-1 act: increases HSF-1 driven luciferase reporter signal | NIH3T3-HGL HSF-1 luciferase reporter, MG132, 8 h; 100% = twice DMSO control signal | AID 504408 | hit rate 1.7% among 300,000 | activation, % at 9 µM;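 active = mean replicate activation of at least 50% with a set share of replicates each reaching 50%; inconclusive = only one of those two conditions met; inactive = mean below 50% and too few replicates reaching it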;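 also: 0% = median of the neutral control wells and 100% = twice that signal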
Dyrk1A ADPGlo: inhibitors of rat Dyrk1A kinase; hit rate 0.43% among 310,000; Q63470; AID 504441; ADP-Glo luminescence, NFATc1 peptide; inhibition, % at 12.5 µM; in the data active = inhibition above about 50%;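 also: plate controls were vehicle with enzyme for no effect and no enzyme for full effect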
aDG glyco up: increases alpha dystroglycan glycosylation; Pro5-aDG cells, alpha-DG glycosylation AlphaScreen (IIH6); 0% Pro5, 100% B10-LARGE cell signal; activation, % at 10 µM; hit rate 0.22% among 360,000; AID 624168;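 active = activation of at least 8% versus controls, or a plate z-score of at least 8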;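 also: Pro5 are CHO cells carrying HIG-tagged alpha-DG that lacks glycosylation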
GC-A act: GC-A (human) enzyme activation; P16066; HEK293 GC-A cells, cGMP TR-FRET, EC30 ANP; 0% at EC30 ANP, 100% saturating ANP; activation, % at 10 µM; hit rate 0.14% among 370,000; in the data active = activation above about 40%
Target sequence (P16066 whole entry, looked up): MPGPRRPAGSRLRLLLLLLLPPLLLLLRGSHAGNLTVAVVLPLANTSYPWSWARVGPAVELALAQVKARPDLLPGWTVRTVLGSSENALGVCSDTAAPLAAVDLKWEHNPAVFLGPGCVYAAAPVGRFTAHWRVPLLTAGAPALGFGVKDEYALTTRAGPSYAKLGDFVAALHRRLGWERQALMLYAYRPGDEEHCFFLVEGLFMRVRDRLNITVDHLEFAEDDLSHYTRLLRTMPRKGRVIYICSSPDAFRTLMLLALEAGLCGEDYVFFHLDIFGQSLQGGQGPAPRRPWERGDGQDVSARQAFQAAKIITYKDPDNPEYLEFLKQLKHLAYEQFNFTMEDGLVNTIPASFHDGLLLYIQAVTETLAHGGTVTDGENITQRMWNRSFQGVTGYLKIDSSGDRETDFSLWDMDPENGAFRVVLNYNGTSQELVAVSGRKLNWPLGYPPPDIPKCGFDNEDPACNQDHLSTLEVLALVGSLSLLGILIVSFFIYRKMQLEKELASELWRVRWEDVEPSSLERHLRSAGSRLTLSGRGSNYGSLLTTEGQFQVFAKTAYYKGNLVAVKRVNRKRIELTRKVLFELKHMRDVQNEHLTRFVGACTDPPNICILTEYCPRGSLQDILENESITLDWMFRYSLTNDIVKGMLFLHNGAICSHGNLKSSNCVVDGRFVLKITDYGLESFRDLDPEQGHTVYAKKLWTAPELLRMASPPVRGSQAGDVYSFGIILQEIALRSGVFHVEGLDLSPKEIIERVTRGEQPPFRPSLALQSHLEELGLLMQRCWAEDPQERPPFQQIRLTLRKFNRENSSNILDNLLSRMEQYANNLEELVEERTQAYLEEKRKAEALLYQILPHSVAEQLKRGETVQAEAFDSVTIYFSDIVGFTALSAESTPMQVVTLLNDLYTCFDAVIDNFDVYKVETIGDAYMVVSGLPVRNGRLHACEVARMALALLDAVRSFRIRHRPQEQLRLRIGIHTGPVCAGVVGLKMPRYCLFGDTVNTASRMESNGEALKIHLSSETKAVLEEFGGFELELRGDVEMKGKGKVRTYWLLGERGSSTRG
Numbers without * were called inactive; ? = inconclusive; · = no result given. A selection: hits, their analogues and other compounds. The true share with any hit is near 2.5%.

SMILES | HSF1 inhib | NPR2 activator | HSF-1 act | Dyrk1A ADPGlo | aDG glyco up | GC-A act
O=C(Nc1ccc2ccccc2c1)c1ccc(Cl)cc1Cl | 13 | -3 | 51* | -1 | 0 | 5
CC(=O)Nc1ccc(NC(=O)c2ccccc2N(C)S(=O)(=O)c2ccc(C)cc2)cc1 | -7 | 4 | 4 | 0 | 0 | -1
CCCNC(=O)Cn1c2ccccc2c2nc(=O)cc(C)n21 | 2 | 2 | 5 | -1 | 0 | 0
COc1ccc2nc(Sc3c([N+](=O)[O-])nc(C)n3Cc3ccccc3)[nH]c2c1 | 53 | -16 | 107* | · | · | -8
O=C(CN(C(=O)c1csnn1)c1ccc(F)c(Cl)c1)NCc1ccc(F)cc1 | 23 | -2 | 72* | 0 | 0 | -1
COc1cc(NC(=O)C2=C(N3CCOCC3)/C(=C\c3ccc(Br)cc3)CC2)cc(OC)c1OC | 72 | 6 | 97* | -4 | 0 | -4
CCC1(c2ccccc2)NC(=S)N(c2ccc(C)c(C)c2)N1 (stereo unspecified) | 21 | 0 | 52* | -8 | 1 | -3
O=C(CSc1nc2ccccc2c(=O)n1NC(=O)Cc1ccccc1)NCc1ccccc1 | 3 | 0 | 23 | 2 | 0 | -3
COCCCNC(=O)C[C@@H]1C[C@@]2(C(=O)OC)CCCCC=C2N(CCC2=CCCCC2)C1=O | · | 5 | · | · | 0 | -1
COc1ccc(C(=O)CC(=O)C(=O)Nc2cccc([N+](=O)[O-])c2C)cc1 | 19 | -1 | 58* | -2 | 0 | -1
Cc1ccc(C(=O)/C=C/Nc2cccc([N+](=O)[O-])c2)o1 | 22 | -2 | 59* | 3 | 0 | 1
CN(Cc1ccccc1)Cc1c(O)ccc2ccccc12 | -6 | -2 | -5 | 7 | 0 | 0
O=C(NCCN1CCCCC1)Nc1ccccc1Cl | -83* | 1 | -86 | -2 | 0 | -1
CCOC(=O)CN1C(=O)CSc2ccccc21 | 4 | -3 | -6 | -2 | 0 | 5
Cc1ccc(/C=C/c2ccc3cccc(O)c3n2)s1 | 51 | 1 | 85* | 6 | 0 | 2
CS(=O)(=O)N(CC(=O)O)c1ccc(C23CC4CC(CC(C4)C2)C3)cc1 | -65* | 4 | -72 | 0 | 0 | 5
CC(=O)Nc1ccc(NC(=O)C(C)Sc2n[nH]c(-c3cccs3)n2)cc1 (stereo unspecified) | · | -6 | · | · | 0 | -1
CCOC(=O)C(=Cc1ccc(-c2ccsc2C(=O)OC)o1)C(=O)OCC | 75 | 14 | 90* | -2 | 0 | 5
CCOC(=O)c1ccc(-n2[nH]c(-c3ccccc3)cc2=O)cc1 | -72* | -1 | -78 | -10 | 0 | 6
CC(C)(C)N1C(=O)Cc2c1nc(N)c1c(N)nc(N3CCCCC3CO)c(C#N)c21 (stereo unspecified) | 24 | · | 68* | 0 | 0 | ·
CCOc1ccc(NC(=S)Nc2cccc3cnccc23)cc1 | 17 | -5 | 19 | 1 | 0 | -2
O=C1Nc2ccccc2C1=Nc1ccc(F)cc1 | -37 | · | -51 | 1 | 0 | ·
CS(=O)(=O)c1nc(-c2ccc(F)cc2)cc(C(F)(F)F)n1 | -93* | 13 | -92 | 1 | 0 | 72*
Cc1ccc(NC(=O)CCN2C(=O)C3C4CCC(C4)C3C2=O)cc1[N+](=O)[O-] (stereo unspecified) | -6 | 5 | 5 | 7 | 0 | 0
Cc1noc(C)c1NC(=O)Nc1ccc2c(c1)C(=O)N([C@H](C)CO)C[C@H](C)[C@@H](CN(C)S(=O)(=O)c1c(C)noc1C)O2 | · | 5 | · | 10 | 0 | 0
SMILES | HSF1 inhib | NPR2 activator | HSF-1 act | Dyrk1A ADPGlo | aDG glyco up | GC-A act
O=C(Oc1cccc2cccnc12)c1ccc(N2C(=O)C3C4CCC(C4)C3C2=O)cc1 (stereo unspecified) | 4 | 0 | 10 | 2 | 2 | 2
CN1CCN(C(=O)c2cnn3c(C(F)(F)F)cc(-c4ccc5c(c4)OCO5)nc23)CC1 | -9 | 19 | -7 | -1 | 0 | 20
O=C(CSc1nc2ccccc2[nH]1)Nc1ccccc1F | -1 | -3 | 12 | · | 0 | -1
Cc1ccccc1CS(=O)(=O)c1nnc([C@H](CC(C)C)NC(=O)OC(C)(C)C)o1 | 74 | -5 | 107* | 2 | 0 | -19
CCCNC(=O)NC(=O)CSc1cccc(C(F)(F)F)c1 | 37 | 1 | 77* | 3 | 0 | 2
CCOC(=O)CNC(=O)CSc1nnc(C)c(=O)[nH]1 | -81* | -1 | -85 | -2 | 0 | 3
CCOc1cc(N2CCOCC2)c(OCC)cc1NC(=O)c1cccc(N(C)C)c1 | -51* | 7 | -60 | · | 0 | -2
c1ccc(-c2ccc(-n3ccnc3)cc2)cc1 | 33 | -13 | 72* | · | 1 | 4
Cc1cc(C)cc(NC(=O)C2CCCN(c3nc(C)cc(C)n3)C2)c1 (stereo unspecified) | 2 | 4 | 5 | 2 | 0 | 0
COc1ccc(N2CCN(c3ncnc4c3cnn4-c3ccc(C)cc3C)CC2)cc1 | 47 | -2 | 77* | -10 | 2 | 0
CC(C)Oc1cccc(OCCN2C(=O)c3ccccc3C2=O)c1 | 8 | -1 | 12 | -1 | 0 | -2
CC(=O)N1CCc2cc(Br)cc(S(=O)(=O)NCc3ccccn3)c21 | -7 | 4 | -13 | -7 | 0 | 3
Cc1csc(NC(=O)c2ccc(COc3cccc(Cl)c3)o2)n1 | · | 41* | · | · | · | 40
O=C1c2ccccc2NC(c2ccco2)N1/N=C/c1ccco1 (stereo unspecified) | 12 | 1 | 21 | 2 | 0 | 3
COc1cc(C(=O)Nc2cccnc2)cc(OC)c1OC | 1 | 2 | 23 | · | 0 | -2
Cc1ccc(NC(=O)N2CCCC2C(=O)Nc2c(C)cc(C)cc2C)cc1 (stereo unspecified) | 20 | 5 | 57* | -4 | 0 | 2
O=C1c2ccccc2-c2onc3ccc(NCc4ccco4)c1c23 | 2 | · | -3 | 43 | 3 | ·
Cc1ccc(OCc2ccc(C(=O)O)o2)cc1C | 10 | 2 | 45 | -3 | 0 | 0
CC1(C)CC(=O)C=C(c2ccc(Oc3ccccc3)cc2)C1=O | · | 0 | · | · | 0 | 5
